Records with an inconclusive call do not appear. The source made the active and inactive calls. Calls come from the whole dose curve; as a rule, active = well fitted inhibition curve with a large enough effect; inconclusive = small, poorly fitted or top-dose-only effect; inactive = flat fitted curve, though single readings scatter.
experiment: qHTS for Inhibitors of Plasmodium falciparum (DD2) proliferation (AID 504314); details: P. falciparum Dd2 in erythrocytes, SYBR Green growth, 72 h; series mostly up to 6.11 µM
Source text: Plasmodium falciparum is a virulent malarial parasite that kills 1-2 million people worldwide each year. Malaria not only inflicts tremendous suffering and morbidity on the human population, but has dramatically influenced the course of civilization with profound sociological and economic implications (Shah, S. 2010). Transmitted by mosquitoes, the sporozoite form of the parasite enters the blood stream to infect hepatocytes, where they become merozoites that infect red blood cells (erythrocytes). Within erythrocytes, merozoites begin a […] cycle of growth and division, after which the parasite is released to infect new red blood cells. Gametocytes, which form within erythrocytes as well, circulate in the bloodstream and are ingested by the mosquito, thereby completing the life cycle (see CDC website). To profile malarial lines for differential chemical responses and to identify inhibitors of malarial growth, an assay that measures P. falciparum growth and replication within erythrocytes was employed. This assay uses a DNA binding fluorescent dye (SYBR Green) to detect parasite DNA following cell lysis. Because mature erythrocytes lack DNA, only Plasmodium-derived DNA is detected. The P. falciparum line cp250, derived from a malarial isolate from Cambodia, (Mu, J., et al. 2010) was added to the panel of lines, Dd2, HB3, 7G8 and GB4 in this study.
Laboratory of Assay Development and Screening Technology [ADST] and NIH Chemical Genomics Center [NCGC]
Boston University, Chemistry Department, Center for Chemical Methodology and Library Development [CMLD-BU]
NIH National Institute of Allergy and Infectious Diseases [NIAID]
ADST Assay Protocol Summary:
The 1536-well SYBR Green viability assay was based on the method of Bennett et al (2004) and described previously in 1536-well format (Yuan J., et al. 2009). For screening 3 ul culture medium was dispensed into 1536 well black clear bottom plates (Aurora Biotechnologies) using a Multidrop Combi (Thermo Fisher Scientific Inc.), 23 nL compounds in DMSO were added by a pin transfer (Cleveland, P.H. and Koutz, P.J, 2005) using a pin tool-based delivery system (Kalypsys), and 5 ul of erythrocytes infected with P. falciparum one of five lines (cp250, Dd2, HB3, 7G8 or GB4, 0.3% parasitemia, 2.5% hematocrit final concentration) were added. The plates were incubated at 37C in a humidified incubator in 5% CO2 for 72 h, and 2 ul lysis buffer (20 mM Tris HCl, 10 mM EDTA, 0.16% saponin, 1.6% triton X, 10X SYBR Green I (supplied as 10,000X final concentration by Invitrogen) was added to each well. The plates were mixed for 25 sec with gentle shaking and incubated overnight at room temperature in the dark. The following morning, fluorescence intensity at 485(14) nm excitation and 535(25) nm emission wavelengths was measured on an EnVision (Perkin Elmer) plate reader. Plate reads were normalized relative to the control inhibitor (0.29 uM artemisinin) and vehicle (DMSO) wells present on each plate and then corrected by an algorithm using vehicle-only control plates at the beginning and end of the compound plate stack.
Shah, S. (2010). The Fever: how malaria has ruled humankind for 500,000 years. New York, Sarah Crichton Books.
CDC web site, http://www.cdc.gov/malaria/about/biology/index.html
Mu, J., Myers, R.A., Jiang, H., Liu, S., Ricklefs, S., Waisberg, M., Chotivanich, K., Wilairatana, P., Krudsood, S., White, N.J., et Plasmodium falciparum genome-wide scans for positive selection, recombination hot spots and resistance to antimalarial drugs Nature Genetics 2010, 42, pp 268-271
Bennett TN, Paguio, M., Gligorijevic, B., Seudieu, C., Kosar, A. D., Davidson, E., and Roepe, P. D. Novel, rapid, and inexpensive cell-based quantification of antimalarial drug efficacy Antimicrobial Agents Chemother. 2004, 48(5): pp 1807-10
Yuan J, Johnson RL, Huang RL, Wichterman J, Jiang HY, Hayton K, Fidock DA, Wellems TE, Inglese J, Austin CP, Su XZ. […]

Potency, inactive:
C[C@@H]1C[C@H]2[C@@H](C)C(=O)N3[C@@H](C[C@@H](C)[C@@H]3c3ccccc3)[C@@H](C)C(=O)N2[C@H]1c1ccccc1
Cc1cc(O)cc(O)c1C(=O)OC1(C)C(=O)C=C2C=C(C=CC(=O)O)OC=C2C1=O (stereo not given)
COc1ccc(COC(=O)NN=C2C[C@@H](O)[C@@H](O)[C@@H]3[C@H]4C(=O)N(C[C@@H]5CCCO5)C(=O)[C@@H]4CC[C@@H]23)cc1
CC(C)=CCn1cnc2c1C(NOCc1ccccc1)=NCN2
C=C(CCN1C=C(C(C)=O)C(c2ccccc2)NC1=O)c1ccccc1 (stereo not given)
COc1ccc2c(c1)[C@@]1(OCCC=C[C@@H]1C)C(=O)N2CC1CC1
Cc1ccc(S(=O)(=O)NC(CCc2ccccc2)CC(=O)C(C)(C)C)cc1 (stereo not given)
CCCCC1=CC2=C(c3ccco3)C(=O)C(C)(OC(=O)c3ccc(OC)cc3)C(=O)C2=CN1C(CO)CO (stereo not given)
O=C(NC(CC1=CCCCC1)c1ccc2c(c1)OCO2)C(F)(F)F (stereo not given)
COC(=O)C1=C(C)N(Cc2ccccc2)C(=NCc2ccccc2)NC1c1ccccc1 (stereo not given)
COC(=O)c1cc(C(=O)OC)n2c(C)cc3ccccc3c12
O=C1CCC=C1C(O)c1ccc2c(c1)OCO2 (stereo not given)
COc1ccc(-c2nc(-c3ccccc3)oc2NC2CCCCC2)cc1
COC(=O)N[C@@H](c1cccc(C)c1)[C@]1(C(=O)OC)CCCC1=O
COc1ccc(NC(=O)N2CCc3nc(-c4ccccc4)c4c(c3C2)CO[C@@H](C)C4)cc1
COC(=O)CC=C[C@@H](C)[C@@H](C=NOC[C@@H](O)COCc1ccco1)OC
CCOC(=O)NN=C1C[C@@H](O)[C@@H](O)[C@@H]2[C@H]3C(=O)N(C4CCCCC4)C(=O)[C@@H]3CC[C@H]12
CC(=O)OC[C@H]1O[C@H](CC=NOC[C@@H](C)[C@H](OCc2ccccc2)C(C)C)C=C[C@@H]1OC(C)=O
CCO[C@H](c1cc(OC)cc([N+](=O)[O-])c1OC)[C@H](C)[C@@H](OC)[C@H](C)C=CCC(=O)OC
COC(=O)N1C(c2ccccc2)=Cc2ccccc2C1CC(C)=O (stereo not given)
C=CC1=C2C=C(C3CC3)N(CC3CC3)C=C2C(=O)C(C)(OC(=O)c2ccco2)C1=O (stereo not given)
COC(=O)C1=C[C@@]2(c3ccc(F)cc3[C@@H](OC)[C@@H]2C)[C@@H]2C=C[C@H]1C2
COC(=O)CCCC1=CC2=CC(=O)C(C)(OC(=O)c3cccs3)C(=O)C2=CN1CCCOC(C)C (stereo not given)
CCN1C(=NCC(C)C)N[C@H](c2ccccc2)[C@H](C(=O)OC)[C@H]1C
CC(C)CON=C1C[C@@H](O)[C@@H](O)[C@@H]2[C@H]3C(=O)N(Cc4ccc5c(c4)OCO5)C(=O)[C@@H]3CC[C@H]12
C=CCOC(=O)N[C@@H](c1ccccc1)[C@@H](C)[N+](=O)[O-]
COc1cccc([C@H]2Oc3ccc(OC)cc3C(=NO[C@@H](C)c3cc(-c4c(C)cc(C)cc4C)no3)[C@H]2O)c1
CCCCCCCc1cc2ccccc2c(=O)o1
C=CCN1c2ccccc2[C@]23CCC(=O)N(CC(=O)OC)C2=NC(C(=O)OC)=C(C(=O)OC)[C@H]13
COC(=O)C1=C(C)N(CC#C[Si](C)(C)C)C(=O)N(C(C)=O)C1c1ccccc1 (stereo not given)
COC(=O)C1C[C@@]23C(=NN=C(SC)C2N(C)c2ccc(OC)cc23)N1C(C)=O (stereo not given in full)
CC(=O)OC[C@H]1O[C@H](CC=NO[C@H](C)CN2CCCCc3nc(C)c(C)cc32)C=C[C@@H]1OC(C)=O
CC(=O)C1=C(C)N(Cc2ccccc2)C(=O)NC1c1ccco1 (stereo not given)
COC(=O)C1(C)C=C(Nc2ccc(OC)cc2)C(=O)N1c1ccc(OC)cc1 (stereo not given)

activity, negative = inhibition, inactive:
COC(=O)C1=C(C(=O)OC)[C@@H]2N(Cc3ccccc3)c3ccccc3[C@@]23C[C@@H](C(=O)OC)N(C(=O)c2cccs2)C3=N1 -0.326% [at 1.12 µM]
C=CC1=C2C=C(C3CC3)N(C3CCCCC3)C=C2C(=O)C(C)(OC(=O)c2ccco2)C1=O (stereo not given) 1.92% [at 1.12 µM]
COC(=O)C1=C(C(=O)OC)[C@@H]2N(C)c3ccc(OC)cc3[C@@]23C[C@@H](C(=O)OC)N(C(=O)c2ccco2)C3=N1 -1.01% [at 1.12 µM]
C[C@H]1Cc2c(-c3ccccc3)nc3c(c2CO1)CN(C(=O)Nc1cccc(C#N)c1)CC3 -4.46% [at 1.12 µM]
CC1(OC(=O)C2CCCC2)C(=O)C=C2C=C(c3ccsc3)N(CCN3CCOCC3)C=C2C1=O (stereo not given) 1.21% [at 1.12 µM]
CC1(OC(=O)CCc2ccccc2)C(=O)C=C2C=C(c3ccc(C#N)cc3)N(C(CO)CO)C=C2C1=O (stereo not given) -1.45% [at 1.12 µM]
